# Laboratory results: PubChem BioAssay (NCATS)
# Records with an inconclusive call do not appear. Active and inactive are the calls of the source. Calls come from the whole dose curve; as a rule, active = well fitted curve in the direction sought with a large enough effect; inconclusive = small, poorly fitted or top-dose-only effect, or another doubt; inactive = no such curve, though single readings can be large; an effect the other way counts as inactive or inconclusive.
# How the values were obtained:
# [1] = qHTS of pediatric cancer cell lines to identify multiple opportunities for drug repurposing: Primary screen for U-2 OS cells (AID 1347096); note: nearly all actives have a fitted effect of over 50% in size
# Outline: (§1)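 Cells (500-1,000/well) in growth media were settled 5 h at 37 degrees C, then given compounds for 48 h. Viability was read as CellTiter-Glo luminescence. Primary runs used MIPE at 11 points (0.78 nM-46 µM) and NPC at 8 points (0.59 nM-46 µM); follow-ups used 11 points.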
# [2] = qHTS of pediatric cancer cell lines to identify multiple opportunities for drug repurposing: Primary screen for Saos-2 cells (AID 1347097); note: nearly all actives have a fitted effect of over 40% in size
# Outline: (§2)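 ATP-based luminescence (CellTiter-Glo) quantifies viability after a 48-hour exposure. Compounds are dosed across 8 or 11 final concentrations; DMSO and 2.3 µM bortezomib serve as controls.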
# [3] = qHTS of pediatric cancer cell lines to identify multiple opportunities for drug repurposing: Primary screen for SK-N-SH cells (AID 1347098); note: nearly all actives have a fitted effect of over 65% in size
# Outline: (§3)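 Cells (500-1,000/well) rested 5 h, then received compounds for 48 h; metabolically active cells were measured by CellTiter-Glo luminescence. Final concentrations spanned up to 46 µM (MIPE, 11-point) or 0.59 nM-46 µM (NPC, 8-point) in primary screens, 11-point in follow-ups.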
# [4] = qHTS of pediatric cancer cell lines to identify multiple opportunities for drug repurposing: Primary screen for NB1643 cells (AID 1347099); note: nearly all actives have a fitted effect of over 50% in size
# Outline: as §2
# [5] = qHTS of pediatric cancer cell lines to identify multiple opportunities for drug repurposing: Primary screen for LAN-5 cells (AID 1347100)
# Outline: as §1
# [6] = qHTS of pediatric cancer cell lines to identify multiple opportunities for drug repurposing: Primary screen for BT-12 cells (AID 1347101); note: nearly all actives have a fitted effect of over 25% in size
# Outline: as §3
# [7] = qHTS of pediatric cancer cell lines to identify multiple opportunities for drug repurposing: Primary screen for Rh18 cells (AID 1347102); note: nearly all actives have a fitted effect of over 65% in size
# Outline: as §1
# [8] = qHTS of pediatric cancer cell lines to identify multiple opportunities for drug repurposing: Primary screen for OHS-50 cells (AID 1347103); note: nearly all actives have a fitted effect of over 40% in size
# Outline: as §3
# [9] = qHTS of pediatric cancer cell lines to identify multiple opportunities for drug repurposing: Primary screen for MG 63 (6-TG R) cells (AID 1347105); note: nearly all actives have a fitted effect of over 50% in size
# Outline: as §2
# [10] = qHTS of pediatric cancer cell lines to identify multiple opportunities for drug repurposing: Primary screen for Rh30 cells (AID 1347107); note: nearly all actives have a fitted effect of over 75% in size
# Outline: as §1
# [11] = qHTS of pediatric cancer cell lines to identify multiple opportunities for drug repurposing: Primary screen for Rh41 cells (AID 1347108); note: nearly all actives have a fitted effect of over 70% in size
# Outline: as §2
# [12] = qHTS of pediatric cancer cell lines to identify multiple opportunities for drug repurposing: Confirmatory screen for NB1643 cells (AID 1347109); note: nearly all actives have a fitted effect of over 45% in size
# Outline: as §1
# [13] = qHTS of pediatric cancer cell lines to identify multiple opportunities for drug repurposing: Confirmatory screen for A673 cells (AID 1347110);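 note: cells exposed to compound for 48 h before the viability read; nearly all actives have a fitted effect of over 65% in size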
# Outline: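 Viability was read as ATP luminescence (CellTiter-Glo) after 48 h of compound exposure at 37 C in A673 cells seeded at 500-1,000/well. Titrations reached 46 uM final, with 11 points in the confirmatory screen. Concentration-response curves were fitted directly.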
# [14] = qHTS of pediatric cancer cell lines to identify multiple opportunities for drug repurposing: Confirmatory screen for SK-N-MC cells (AID 1347111);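 note: cells exposed to compound for 48 h before the readout; nearly all actives have a fitted effect of over 70% in size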
# Outline: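 Metabolically active cells were quantified by ATP-dependent luminescence (CellTiter-Glo, 15 min at room temperature) following 48 h treatment. Cells had been plated at 500-1,000 per well and settled for 5 h beforehand.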
# [15] = qHTS of pediatric cancer cell lines to identify multiple opportunities for drug repurposing: Confirmatory screen for BT-12 cells (AID 1347112); note: nearly all actives have a fitted effect of over 55% in size
# Outline: as §1
# [16] = qHTS of pediatric cancer cell lines to identify multiple opportunities for drug repurposing: Confirmatory screen for LAN-5 cells (AID 1347113); note: nearly all actives have a fitted effect of over 65% in size
# Outline: as §1
# [17] = qHTS of pediatric cancer cell lines to identify multiple opportunities for drug repurposing: Confirmatory screen for DAOY cells (AID 1347114); note: nearly all actives have a fitted effect of over 65% in size
# Outline: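 Viability measured as metabolically active cells via CellTiter-Glo luminescence following 48 hours of compound exposure, 11-point dilutions in confirmatory testing. 500-1,000 cells/well plated 5 hours before dosing; controls were DMSO and 2.3 µM bortezomib.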
# [18] = qHTS of pediatric cancer cell lines to identify multiple opportunities for drug repurposing: Confirmatory screen for NB-EBc1 cells (AID 1347115);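 note: cells exposed to compound for 48 h before the viability read; nearly all actives have a fitted effect of over 45% in size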
# Outline: as §1
# [19] = qHTS of pediatric cancer cell lines to identify multiple opportunities for drug repurposing: Primary screen for control Hh wild type fibroblast cells (AID 1347106); note: nearly all actives have a fitted effect of over 55% in size
# Outline: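 Viability after 48 h compound treatment at 37C, 500-1,000 cells/well, read as ATP luminescence with CellTiter-Glo. Primary screens used 11-point (MIPE, 0.78 nM-46 µM) or 8-point (NPC, 0.59 nM-46 µM) final concentrations; follow-up screens used 11-point dilutions.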
# [20] = qHTS of pediatric cancer cell lines to identify multiple opportunities for drug repurposing: Primary screen for RD cells (AID 1347104); note: nearly all actives have a fitted effect of over 55% in size
# Outline: as §2
# Potency is the fitted concentration of half-maximal effect.
SMILES,Potency [1],Potency [2],Potency [3],Potency [4],Potency [5],Potency [6],Potency [7],Potency [8],Potency [9],Potency [10],Potency [11],Potency [12],Potency [13],Potency [14],Potency [15],Potency [16],Potency [17],Potency [18],Potency [19],Potency [20]
O=c1[nH]nc(Sc2ncc([N+](=O)[O-])s2)n1-c1ccc2c(c1)OCCO2,11.8 µM (active),10.5 µM (active),12.1 µM (active),4.69 µM (active),8.33 µM (active),17.2 µM (active),9.35 µM (active),9.68 µM (active),5.9 µM (active),10.5 µM (active),6.62 µM (active),7.37 µM (active),9.27 µM (active),5.85 µM (active),9.27 µM (active),7.37 µM (active),23.3 µM (active),7.37 µM (active),–,–
O=C(Nc1cn[nH]c1-c1nc2ccc(CN3CCOCC3)cc2[nH]1)NC1CC1,4.69 µM (active),0.935 µM (active),0.242 µM (active),5.26 µM (active),0.0105 µM (active),7.69 µM (active),0.935 µM (active),1.53 µM (active),7.43 µM (active),inactive,4.69 µM (active),–,inactive,1.65 µM (active),inactive,inactive,inactive,inactive,10.5 µM (active),–
CCC[C@H](NC(=O)C(C#N)=Cc1cccc(Br)n1)c1ccccc1,inactive,33.2 µM (active),24.1 µM (active),7.43 µM (active),14.8 µM (active),27.3 µM (active),14.8 µM (active),12.2 µM (active),–,–,14.8 µM (active),–,–,–,–,–,–,–,inactive,13.2 µM (active)
CC(NCc1ccc2c(c1)nc(NC(=O)c1ccc(-c3cn[nH]c3)s1)n2CC(C)(C)O)C(C)(C)C (stereo not drawn),1.18 µM (active),0.743 µM (active),0.961 µM (active),0.372 µM (active),0.132 µM (active),0.968 µM (active),1.66 µM (active),0.485 µM (active),2.35 µM (active),14.8 µM (active),0.743 µM (active),0.293 µM (active),0.827 µM (active),–,0.928 µM (active),–,1.47 µM (active),0.827 µM (active),2.35 µM (active),–
O=C(c1ccc(Nc2nccc(-c3cc4ccccc4s3)n2)cc1)N1CCC(N2CCCC2)CC1,23.5 µM (active),16.6 µM (active),19.2 µM (active),11.8 µM (active),11.8 µM (active),27.3 µM (active),14.8 µM (active),7.69 µM (active),18.7 µM (active),23.5 µM (active),18.7 µM (active),–,–,–,–,–,–,–,–,–
O=C(C=Cc1cccc(S(=O)(=O)Nc2ccccc2)c1)NO,5.4 µM (active),6.79 µM (active),6.22 µM (active),0.679 µM (active),1.21 µM (active),11.1 µM (active),1.91 µM (active),3.95 µM (active),6.79 µM (active),–,6.79 µM (active),1.35 µM (active),6.03 µM (active),1.51 µM (active),38 µM (active),1.7 µM (active),19.1 µM (active),2.14 µM (active),–,9.59 µM (active)
CC(C)C[C@H](NC(=O)CNC(=O)c1cc(Cl)ccc1Cl)B(O)O,0.743 µM (active),18.7 µM (active),0.383 µM (active),0.59 µM (active),0.132 µM (active),0.344 µM (active),0.235 µM (active),6.11 µM (active),0.235 µM (active),1.87 µM (active),0.469 µM (active),–,0.465 µM (active),inactive,0.465 µM (active),–,0.185 µM (active),–,–,1.32 µM (active)
O=C(O)c1ccc2c(c1)nc(Nc1cccc(Cl)c1)c1ccncc12,18.7 µM (active),4.69 µM (active),12.1 µM (active),2.64 µM (active),7.43 µM (active),19.3 µM (active),14.8 µM (active),3.06 µM (active),3.72 µM (active),–,14.8 µM (active),–,–,–,–,–,–,–,–,9.35 µM (active)
O=C(CCCCCCC(=O)Nc1ccc([C@H]2O[C@@H](CSc3nc(-c4ccccc4)c(-c4ccccc4)o3)C[C@@H](c3ccc(CO)cc3)O2)cc1)NO,inactive,inactive,27.1 µM (active),7.43 µM (active),8.33 µM (active),21.7 µM (active),10.5 µM (active),15.3 µM (active),14.8 µM (active),14.8 µM (active),9.35 µM (active),–,–,–,–,–,–,–,–,–
C=CC(=O)Nc1cc2c(Nc3ccc(F)c(Cl)c3)ncnc2cc1OCCCN1CCOCC1,7.43 µM (active),5.9 µM (active),2.73 µM (active),23.5 µM (active),6.62 µM (active),21.7 µM (active),8.33 µM (active),7.69 µM (active),23.5 µM (active),18.7 µM (active),18.7 µM (active),–,–,–,–,–,–,–,–,18.7 µM (active)
